Laboratory results: PubChem BioAssay (NCATS)
Records with an inconclusive call do not appear. The source made the active and inactive calls. Calls come from the whole dose curve; as a rule, active = well fitted activation curve with a large enough effect in the main read-out, with a control signal flat (not every such curve was filed as active); inconclusive = small, poorly fitted or top-dose-only effect, or effect the other way, or a change in a side signal; inactive = flat fitted curve, though single readings scatter.

molecular target: 3',5'-cyclic-AMP phosphodiesterase 4B (Homo sapiens) (UniProt Q07343); experiment: qHTS Assay for Inhibitors of PDE-IV (AID 607); conditions: HEK293 ACTOne CNG channel cells, membrane potential fluorescence; series mostly up to 22.9 µM
Description: NIH Chemical Genomics Center [NCGC]
NIH Molecular Libraries Screening Centers Network [MLSCN]
The cyclic nucleotide phosphodiesterases (PDEs) are proteins that catalyze hydrolysis of 3', 5'-cyclic nucleotides, such as cyclic adenosine monophosphate (cAMP) and cyclic guanosine monophosphate (cGMP), to their corresponding 5'-nucleotide monophosphates. These enzymes play an important role in controlling cellular concentrations of cyclic nucleotides and have a central role in a variety of intracellular signaling events. cAMP PDEs are emerging as a promising class of drug targets in asthma and cardiovascular disease therapeutic areas.
There are no commercially available cell-based screening assays for PDE inhibitors: currently biochemical assays are done using pure substrates (cAMP or cGMP) and purified recombinant PDE enzymes. As with other biochemical screens on intracellular targets, false positives and false negatives may result from issues involving cell membrane permeability, cellular metabolism, and the like.
Here we report the development of a cell-based screening assay for cAMP phosphodiesterase (PDE) inhibitors. The assay is based on the BD ACTOne# technology (BD Biosciences) which utilizes a modified cyclic nucleotide-gated channel (CNG) to monitor intracellular cAMP changes in live cells. The CNG channel is localized on the plasma membrane, and opens when the intracellular cAMP level increases, resulting in ion flux and cell membrane depolarization. The influx of cations through the CNG channel can be quantified using membrane potential (MP) dyes. We modified the BD ACTOne technology to allow the detection of PDE inhibitors, and performed an inhibitor screen for PDE-IV, which is expressed endogenously in HEK293 cells. We optimized this assay in homogeneous 1536-well plate assay format for high throughput screening.
NCGC Assay Protocol Summary:
The medium contained 10% FBS (Invitrogen), 2 mM L-glutamine, and 250 ug/ml G418 (Cellgro) and 1 ug/ml puromycin (Clontech). ACTOneTM parental cells (BD Biosciences) were maintained in the same medium without puromycin.
The activity of the CNG channel was measured by BD ACTOneTM membrane potential dye kit (BD Biosciences). Forskolin, a positive control for cAMP activation and RO 20-1724, a PDE inhibitor, were both purchased from Sigma and solublized in DMSO.
Sequence,Parameter,Value,Description
1,Reagent,3 uL,1000 cells/well 1536 TC treated Black plate
3,Compound,0.5 uL,Kalypsys dispense RO 20-1724 100 uM final [A]
4,Reagent,3 uL,BD membrane potential dye
6,Compound,23 nL,Final concentration was 0.7nM to 22.9uM
8,Detector,EX 535 / EM 590 [B],Envision
Footnotes: [A] The stock 2 mM RO 20-1724 PDE inhibitor was made in 10 % DMSO. Parental cell line received 10 uM forskolin + 100 uM RO. [B] Envsion settings: Bottom Excitation 535/20 nm top emission 590/20, gain of 150 and 5 flashes per well.
Keywords: PDE, PDE-IV, cytotoxicity, flourescence, MLSMR, MLSCN, NIH Roadmap, qHTS, NCGC
Potency is the fitted concentration of half-maximal effect.

Chain of 3',5'-cyclic-AMP phosphodiesterase 4B (Homo sapiens) (Q07343 whole entry, looked up): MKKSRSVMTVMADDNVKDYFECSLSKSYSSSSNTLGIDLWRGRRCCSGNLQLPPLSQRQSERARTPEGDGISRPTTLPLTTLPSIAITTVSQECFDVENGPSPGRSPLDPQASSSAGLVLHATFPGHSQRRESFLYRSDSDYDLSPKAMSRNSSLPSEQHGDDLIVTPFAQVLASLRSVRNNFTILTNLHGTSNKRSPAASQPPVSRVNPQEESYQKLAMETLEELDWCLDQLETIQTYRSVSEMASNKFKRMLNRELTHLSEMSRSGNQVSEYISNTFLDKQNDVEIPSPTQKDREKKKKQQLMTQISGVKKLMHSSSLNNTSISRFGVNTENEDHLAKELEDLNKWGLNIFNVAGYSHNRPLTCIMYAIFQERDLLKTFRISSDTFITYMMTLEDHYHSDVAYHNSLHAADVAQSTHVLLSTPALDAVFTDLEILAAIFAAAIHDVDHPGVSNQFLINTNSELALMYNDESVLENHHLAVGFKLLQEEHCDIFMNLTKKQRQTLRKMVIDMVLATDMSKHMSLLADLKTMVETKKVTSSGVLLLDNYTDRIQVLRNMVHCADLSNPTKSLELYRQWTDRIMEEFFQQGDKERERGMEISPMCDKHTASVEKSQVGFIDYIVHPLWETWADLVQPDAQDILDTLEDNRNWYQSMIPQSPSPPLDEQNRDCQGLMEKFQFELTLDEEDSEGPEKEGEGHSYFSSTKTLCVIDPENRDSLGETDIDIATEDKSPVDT

Potency, inactive:
COc1ccc(NC(=O)N2CCC3(CC2)CCN(C(=O)c2cccc(F)c2)CC3)cc1
CN1CCN(c2ccnc(-c3ccc(N(C)C)cc3)n2)CC1
N#Cc1cccc(-c2nc3cnc(N4CCOCC4)nc3n(Cc3ccc(F)cc3)c2=O)c1
COc1ncc2nc(-c3cn(C)c4ccccc34)c(=O)n(C)c2n1
CN(C)CC[C@@H](c1ccccc1)c1ccccn1
CNc1nc(-c2ccccc2C)nc2ccccc12
CC(=O)N(CC(O)CN(C(C)=O)c1c(I)c(C(=O)NC[C@@H](O)CO)c(I)c(C(=O)NC[C@@H](O)CO)c1I)c1c(I)c(C(=O)NC[C@@H](O)CO)c(I)c(C(=O)NC[C@@H](O)CO)c1I
CN(C)c1ncc2nc(-c3cccc(C#N)c3)c(=O)n(C)c2n1
COc1cccc(Cn2c(=O)c(-c3cn(C)c4ccccc34)nc3cncnc32)c1
COc1ccccc1-c1cc(-n2ccnc2)ncn1
O=C(c1csnn1)N1CCC2(CCCN(c3ncccn3)C2)CC1
Cc1noc(C)c1-c1nccc(N(C)C)n1
Cc1cccc(CNc2ncncc2-c2cccc(NS(C)(=O)=O)c2)c1
COC(=O)N1CCC2(CCN(Cc3ccccc3OC)CC2)CC1
CC(=O)NCCNc1ncnc2ccc(-c3ccc4c(c3)OCO4)cc12
O=C(c1cc(C(F)(F)F)cc(C(F)(F)F)c1)N1CCC2(CC1)CCN(c1ccccc1)CC2
Cn1cccc1C(=O)N1CCC2(CCN(Cc3nccs3)CC2)CC1
O=C(c1ccncc1)N1CCC2(CCN(Cc3nccs3)CC2)CC1
O=c1c(-c2ccc(F)cc2)nc2cncnc2n1Cc1ccc(F)cc1
COC(=O)C1=CO[C@@H](C)[C@H]2CN3CCc4c([nH]c5ccccc45)[C@@H]3C[C@H]12
O=S(=O)(c1ccccc1)N1CCC[C@@]2(CCN(Cc3cc(C(F)(F)F)cc(C(F)(F)F)c3)C2)C1
O=C(c1ccco1)N1CCC[C@@]2(CCN(c3ncccn3)C2)C1
COc1ccc(Oc2ncc3nc(-c4cn(C)c5ccccc45)c(=O)n(C)c3n2)cc1
O=C(c1csnn1)N1CCC2(CC1)CCN(c1ccncc1)CC2
COc1ccc(-n2c(=O)c(CCc3ccccc3)nc3cnc(N4CCN(C)CC4)nc32)cc1
O=c1cnc2cnc(N3CCOCC3)nc2n1Cc1ccc(F)cc1
CN1CCN(c2ncc3ncc(=O)n(CCc4ccccc4)c3n2)CC1
c1cncc(-c2nc(-n3ccnc3)c3ccccc3n2)c1
Cc1noc(C)c1C(=O)N1CCC2(CC1)CCN(c1ccccn1)CC2
O[C@@](CCN1CCCCC1)(c1ccccc1)C1CCCCC1
COc1ccc(Oc2ncc3nc(-c4cc(F)cc(F)c4)c(=O)n(C[C@H]4CCCO4)c3n2)cc1
COc1ccc2[nH]cc(CCNc3ccnc(-c4ccoc4)n3)c2c1
CN(C)C(=O)c1ccc(-c2cncnc2NCCN2CCOCC2)cc1
Cc1cnc(CNc2nc(-c3ccoc3)nc3ccccc23)cn1
CC(=O)Nc1c(I)c(C(=O)N[C@H]2[C@@H](O)[C@H](O)[C@H](CO)O[C@@H]2O)c(I)c(N(C)C(C)=O)c1I
N#CCCn1c(=O)c(-c2ccccc2)nc2cnc(N3CCOCC3)nc21
COc1ncc2nc(-c3ccc(Cl)cc3)c(=O)n(Cc3cccs3)c2n1
O=S(=O)(c1ccccc1)N1CCC2(CCCN(Cc3ccncc3)C2)CC1
Cc1cnc(CNc2nc(-c3ccccc3C(F)(F)F)nc3ccccc23)cn1

Potency, active:
COc1ncc2ncc(=O)n(C3CC3)c2n1 1580 nM
